# Rows were chosen to be rich in hits. Some 7.6% of all compounds tested hit in one or more screens of this group.
# HCV NS3h FP – blocks HCV NS3 helicase binding to DNA; NS3h Cy5-dT15 DNA binding, fluorescence polarization; inhibition, % at 100 µM; 16,000 compounds, 1.6% hits; AID 687043;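 active = inhibition above the average over every tested compound plus 3 SD, cut at about 40% in these data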
# Cy5 interf NS3h – counter-screen for HCV NS3 helicase inhibitors: fluorescence interference; AID 720488; fluorescence interference ratio at 100 µM; 16,000 compounds, 6% hits; Cy5-dT15 DNA with NS3h; actives lie on both sides; signal over control mean, under 1 quenches;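 active = compound fluorescence over control fluorescence at most 0.8, a quencher, or at least a set upper limit, an enhancer; inactive = ratio between 0.8 and the set upper limit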
# NS3h confirm – confirmation of hepatitis C virus NS3 helicase inhibitors; shares compounds with HCV NS3h FP; NS3h binding to Cy5-dT15 DNA, fluorescence polarization; inhibition, % at 100 µM; 240 compounds, 20% hits; AID 720485;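 active = percent inhibition of 50% or more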
# SSB FP counter – E. coli SSB-DNA binding inhibition, NS3h counter-screen | 240 compounds, 40% hits | AID 720486 | inhibition, % at 100 µM | shares compounds with HCV NS3h FP | E. coli SSB binding Cy5-dT15, fluorescence polarization;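 active = inhibition of at least 50%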;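 also: displacers lower Cy5 polarization so higher inhibition means more SSB displaced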
# Target sequence (P0AGE0 whole entry, looked up): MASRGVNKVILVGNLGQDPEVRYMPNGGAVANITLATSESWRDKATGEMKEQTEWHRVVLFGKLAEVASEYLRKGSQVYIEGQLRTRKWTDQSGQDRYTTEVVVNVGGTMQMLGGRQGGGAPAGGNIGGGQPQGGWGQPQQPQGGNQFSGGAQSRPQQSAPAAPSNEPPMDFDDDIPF
# Cy5 SSB fluor CB – counter-screen for HCV NS3 helicase inhibitors: fluorescence interference; AID 720487; 240 compounds, 8% hits; Cy5-dT15/E. coli SSB fluorescence interference; actives lie on both sides; fluorescence interference ratio at 100 µM; shares compounds with HCV NS3h FP;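 active = fluorescence interference ratio at or above 1.2, signal boosting, or at or below 0.8, signal quenching; inactive = ratio between 0.8 and 1.2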;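 also: ratio of compound well signal to mean negative control signal so 1 means no effect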
# Cy5 fluor confirm – confirmation counter-screen for HCV NS3 helicase inhibitors: fluorescence interference. shares compounds with HCV NS3h FP. Cy5-dT15 DNA/NS3h fluorescence interference counterscreen. fluorescence interference ratio at 100 µM, hits read low. 240 compounds, 44% hits. AID 720489;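 active = fluorescence interference ratio at or below 0.8 quencher or at or above a set limitenhancer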;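 also: ratio of compound fluorescence to mean of negative controls so 1 means no interference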
# Active calls of the source: *; / = no result shown.
SMILES,HCV NS3h FP,Cy5 interf NS3h,NS3h confirm,SSB FP counter,Cy5 SSB fluor CB,Cy5 fluor confirm
COC(=O)c1ccccc1NC(=O)CN(c1ccc(C(C)C)cc1)S(=O)(=O)c1ccccc1,11,0.99,/,/,/,/
CCN1C(=O)/C(=C\c2cccc(O)c2)SC1=S,34,1,/,/,/,/
Cc1ccc(C)n1-c1cc(C(=O)O)ccc1O,96*,1.4*,85*,104*,0.94,1
O=C1N=c2ccc([N+](=O)[O-])cc2=C1c1sc(NS(=O)(=O)c2ccccc2)nc1O,41*,1,15,101*,0.87,0.75*
Cc1ccc(NC(=O)C(=O)NCCCO)cc1,4,1.1,/,/,/,/
O=C1NC(=S)N(c2ccc(F)cc2)C(=O)/C1=C/c1ccc(F)cc1,8,0.65*,/,/,/,/
Oc1ccc(Br)cc1C1N(c2ccccc2)CCN1c1ccccc1,10,0.95,/,/,/,/
COc1cccc(C(=O)Nc2ccc3oc(-c4ccc(F)cc4Cl)nc3c2)c1,-16,1.1,/,/,/,/
O=C(O)CCn1c(O)c(C2=c3cc([N+](=O)[O-])ccc3=NC2=O)sc1=S,28,0.94,9,28,0.93,0.77*
C=CCOc1ccccc1C=C1C(=O)NC(=S)NC1=O,56*,0.92,40,107*,0.9,1
CN(C)c1ccc(NC(=O)C2CC(=O)N(c3ccc(F)cc3)C2)cc1 (configuration not stated),-5,1.1,/,/,/,/
COc1ccc(OC)c(-c2nc(-c3ccccc3)c(-c3cccs3)[nH]2)c1,10,0.92,/,/,/,/
O=C(N/N=C\c1ccccc1O)/C(=C\c1ccc2c(c1)OCO2)NC(=O)c1ccccc1,5,1.1,/,/,/,/
O=C1NN(c2ccc(Cl)cc2)C(=O)/C1=C\c1ccc(-c2cccc(C(=O)O)c2)o1,55*,0.93,32,61*,0.85,0.73*
COc1cc(/C=C2/SC(=S)N(CCC(=O)Nc3nnc(C)s3)C2=O)cc(OC)c1OC,0,0.94,/,/,/,/
Cc1nc2ccccc2n1S(=O)(=O)c1ccc(Br)cc1,-2,0.98,/,/,/,/
O=[N+]([O-])c1ccc(Oc2ccc(/C=N\O)cc2)nc1,3,0.95,/,/,/,/
COc1cc(OC)c(OC)cc1/C=C1/C(=O)NC(=O)N(c2ccccc2)C1=O,44*,1.2*,3,7,1,1
O=C(/C=C/c1ccco1)Nc1ccc(O)cc1C(=O)O,61*,1,39,93*,0.91,1
COC(=O)c1cc(-c2ccc(/C=C(\C#N)c3nc4ccccc4[nH]3)o2)ccc1Cl,4,1,/,/,/,/
COCCNC(=O)c1ccc(I)cc1,8,0.94,/,/,/,/
Nc1nonc1/C(=N\O)N1CCN(CCO)CC1,-2,1,/,/,/,/
C=CCNC(=O)c1ccc(OCc2ccccc2)cc1,7,1.1,/,/,/,/
O=C(CSc1cc(Cl)ccc1Cl)Nc1cccc(C(F)(F)F)c1,-4,0.89,/,/,/,/
O=C1C=CC(=O)N1c1ccc(Cc2ccc(N3C(=O)C=CC3=O)c(Cl)c2)cc1Cl,14,1,/,/,/,/
SMILES,HCV NS3h FP,Cy5 interf NS3h,NS3h confirm,SSB FP counter,Cy5 SSB fluor CB,Cy5 fluor confirm
Cc1cccc(NC(=O)CSc2nc3ccccc3s2)c1C,1,1,/,/,/,/
COc1ccc(-c2cc(C(F)(F)F)n3nc(C(=O)N4CCc5ccccc5C4)cc3n2)cc1,9,0.97,/,/,/,/
COc1cc(/C=C2/SC(=S)NC2=O)cc(Cl)c1OCc1ccc(Cl)cc1Cl,48*,1,12,55*,0.94,0.85
O=C(CCCN1C(=O)/C(=C\c2cccc(Br)c2)SC1=S)Nc1ccc(C(=O)O)cc1,30,0.99,25,4,0.97,0.97
O=C(Nc1cccc2ccccc12)c1cnn2c1NC(c1ccc3c(c1)OCO3)CC2C(F)(F)F (configuration not stated),14,0.97,/,/,/,/
C=CCN1C(=O)NC(=O)/C(=C\c2ccccc2OCc2ccc([N+](=O)[O-])cc2)C1=O,58*,0.49*,27,26,0.97,0.66*
CCOC(=O)C1CCN(S(=O)(=O)c2ccc(-c3ccc([N+](=O)[O-])cc3)cc2)CC1,1,1,/,/,/,/
O=C(COc1ccccc1[N+](=O)[O-])Nc1ccc2oc(-c3ccc(Cl)cc3Cl)nc2c1,2,1,/,/,/,/
O=C1OC2C=CC(Br)=CC2C=C1C(=O)N1CCSC1c1ccc2c3c(cccc13)CC2 (configuration not stated),13,1,/,/,/,/
COc1ccc(C(O)=C2C(=O)C(=O)N(CCc3ccccc3)C2c2cccc(F)c2)cc1 (configuration not stated),-5,1.1,/,/,/,/
Cc1ccc(/C(N)=N\OC(=O)c2ccc([N+](=O)[O-])cc2)cc1,31,0.87,/,/,/,/
Cc1ccc(N(Cc2ccc(C(=O)NCCSc3ccc(Cl)cc3)cc2)S(C)(=O)=O)cc1C,0,0.93,/,/,/,/
CN(C)CC(O)CN(c1ccccc1)S(=O)(=O)c1ccc([N+](=O)[O-])cc1 (configuration not stated),0,0.79*,/,/,/,/
CCN(CC)c1ccc(/C=C2\C(=O)NC(=O)N(Cc3ccccc3)C2=O)c(OC)c1,79*,3*,36,48,2.2*,1.7*
CC(C)C(=O)Nc1ccc(Br)cc1C(=O)O,-2,0.97,/,/,/,/
CN1C(=O)NC(=O)/C(=C\c2ccc(Cl)cc2Cl)C1=O,74*,0.94,12,9,1,1
O=C1NC(=S)S/C1=C/c1ccc(-c2cccc(C(=O)O)c2)o1,67*,0.98,62*,99*,0.81,0.79*
CC1(C)CC(=O)C=C(Nc2ccc(NC3=CC(=O)CC(C)(C)C3)cc2)C1,44*,1.2,-1,8,1,0.8*
COc1ccc(N2C(=O)NC(=O)/C(=C\c3ccc(O)c(Cl)c3)C2=O)cc1,47*,1.1,15,13,0.98,0.75*
O=C1/C(=C\c2cccc(Br)c2)SC(=S)N1CC(=O)N1c2ccccc2Sc2ccccc21,1,1.1,/,/,/,/
Cc1ccc(CNC(=O)C(=O)NCc2ccncc2)cc1,-4,1,/,/,/,/
CCc1ccccc1NC(=O)CCc1ccccc1,0,1,/,/,/,/
CCN(CC)c1ccc(N=Cc2c(O)[nH]c(=S)[nH]c2=O)cc1,94*,0.73*,54*,70*,0.91,0.79*
O=C(O)Cc1c[nH]c2ccc(O)cc12,90*,0.81,78*,110*,0.88,0.91
Cc1no[n+]([O-])c1COc1ccc(/C=N\n2nnnc2N)cc1,14,1.1,/,/,/,/
COC(=O)C1=C(O)/C(=C/c2ccc(OCC(=O)NC(C)C)cc2)N=C1C,9,1,/,/,/,/
CC1(C)c2ssc(=S)c2-c2ccccc2N1C(=O)c1ccccc1,2,1,/,/,/,/
COC(=O)CSC1=C(C#N)C(c2ccc(Cl)cc2)C2=C(CC(C)(C)CC2=O)N1 (configuration not stated),14,1.1,/,/,/,/
